High-throughput results from PubChem BioAssay.
The list is not random: actives were taken first. Their share in the collection is about 10%.
NIH3T3 tox – Cytotoxic Profiling in NIH 3T3 Cell Line of Diverse Libraries Using Quantitative High-Throughput Screening. NIH 3T3 viability, CellTiter-Glo ATP luminescence, 48-72 h. Potency, µM (doses to about 96.7 µM), most hits filed as inhibitors. 94,000 compounds, 4.3% hits; also: nearly all actives have a fitted effect of over 55% in size
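Cytotoxicity is measured as loss of cellular ATP: NIH 3T3 cells (400/well) are exposed to compound for 48 or 72 hr at 37 °C, then CellTiter-Glo luminescence is imaged after 10 min at room temperature.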
NPR1 antag – Natriuretic polypeptide receptor (hNpr1) antagonism - Primary qHTS; Atrial natriuretic peptide receptor 1 (Homo sapiens), P16066; HEK293 hNpr1 GloSensor cGMP, ANP-stimulated luminescence; Potency, µM (highest dose often 46.3 µM), actives largely listed as inhibitors; 76,000 compounds, 1.6% hits; calls by dose curve; also: nearly all actives have a fitted effect of over 60% in size
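Compound pre-incubated 30 min at room temperature on GloSensor-loaded HEK293 cells stably carrying hNpr1 and the pGS-40F cGMP biosensor. Stimulation uses hNppA at 0.1 nM final; luminescence is taken at baseline and 20 min post-agonist.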
FLuc inh-1 – Firefly luciferase inhibition profiling of diverse chemical library using quantitative high-throughput screening. 76,000 compounds, 2.5% hits. Potency, µM (top dose mostly 115 µM), actives largely listed as inhibitors. AID 1347043, 2019. Luciferin 4-monooxygenase (Photinus pyralis), P08659. purified P. pyralis luciferase, luminescence, biochemical; also: nearly all actives have a fitted effect of over 65% in size
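Luminescence read by CCD imaging after purified firefly luciferase (10nM final) was added to substrate buffer holding 10uM D-luciferin and 10uM ATP, pH 7.5, pre-dosed with compound.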
GPT2 inh – Primary qHTS assay for inhibitors of Glutamate pyruvate transaminase 2 (GPT2). 100,000 compounds, 0.25% hits. Potency, µM (highest dose often 57.7 µM), actives largely listed as inhibitors. Alanine aminotransferase 2 (Homo sapiens), Q8TD30. Recombinant GPT2, coupled pyruvate oxidase/HRP Amplex Red fluorescence; also: nearly all actives have a fitted effect of over 60% in size
Target sequence (Q8TD30 whole entry, looked up): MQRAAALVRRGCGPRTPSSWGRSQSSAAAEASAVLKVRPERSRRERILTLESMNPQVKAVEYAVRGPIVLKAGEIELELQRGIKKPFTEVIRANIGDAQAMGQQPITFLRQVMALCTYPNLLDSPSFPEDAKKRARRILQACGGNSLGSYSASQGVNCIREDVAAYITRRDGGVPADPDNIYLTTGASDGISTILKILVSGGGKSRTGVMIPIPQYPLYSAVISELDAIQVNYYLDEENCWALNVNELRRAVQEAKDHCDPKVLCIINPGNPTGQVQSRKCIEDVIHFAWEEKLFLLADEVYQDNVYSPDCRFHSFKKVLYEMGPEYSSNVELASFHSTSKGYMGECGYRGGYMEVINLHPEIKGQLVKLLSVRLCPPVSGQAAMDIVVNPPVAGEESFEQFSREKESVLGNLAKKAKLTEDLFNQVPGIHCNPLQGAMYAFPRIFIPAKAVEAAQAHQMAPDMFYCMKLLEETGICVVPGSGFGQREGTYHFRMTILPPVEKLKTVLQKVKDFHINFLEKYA
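Recombinant GPT2 (10ng/uL) with 250uM a-KG and 2mM L-alanine, 30 min at room temperature, in HEPES pH 7.5 buffer. Pyruvate detected by pyruvate oxidase/HRP/Amplex Red fluorescence after 30 min in the dark; AOA (50uM) as positive control.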
HEK293 tox – Cytotoxic Profiling in HEK 293 Cell Line of Diverse Libraries Using Quantitative High-Throughput Screening; 94,000 compounds, 6.6% hits; HEK 293 viability, ATP luminescence (CellTiter-Glo), 48-72 h; Potency, µM (series often up to 115 µM), most hits filed as inhibitors; also: nearly all actives have a fitted effect of over 60% in size
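Cells seeded first (HEK 293, 250 cells/well), then compound added by pintool. Incubation ran 48 or 72 hr at 37 degree Celsius. CellTiter-Glo was added and luminescence imaged after 10 min at room temperature.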
FLuc SDR no ATP – Firefly luciferase (FLuc-C-HiBiT) SDR gain of signal screen - without ATP; shares compounds with FLuc inh-1; Purified FLuc-C-HiBiT, Nano-Glo HiBiT luminescence, no ATP; Potency, µM (top dose mostly 32.7 µM), hits mostly activators; 1,300 compounds, 7.8% hits; also: nearly all actives have a fitted effect of over 55% in size
FLuc SDR ATP – Firefly luciferase (FLuc-C-HiBiT) SDR gain of signal screen - plus ATP. purified FLuc-C-HiBiT + ATP, HiBiT complementation luminescence. shares compounds with FLuc inh-1. AID 1963319, 2024. Potency, µM (highest dose often 32.7 µM), most hits filed as activators. 1,300 compounds, 8.7% hits;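 also: signal reports ligand binding via conformational change of the enzyme rather than luciferase catalysis; nearly all actives have a fitted effect of over 55% in size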
FLuc inh-2 – Firefly luciferase (FLuc-C-HiBiT) enzymatic inhibition screen - Functional assay; Potency, µM (series often up to 32.7 µM), actives largely listed as inhibitors; 1,300 compounds, 42% hits; shares compounds with FLuc inh-1; purified FLuc-C-HiBiT enzyme, luciferin luminescence; also: nearly all actives have a fitted effect of over 70% in size
A number is an active result; i = inactive; ? = inconclusive; nt = no result shown. Unless noted, calls follow the shape of the dose curve; as a rule, active = well fitted curve in the direction sought with a large enough effect; inconclusive = small, poorly fitted or top-dose-only effect, or another doubt; inactive = no such curve, though single readings can be large; an effect the other way counts as inactive or inconclusive.

SMILES | NIH3T3 tox | NPR1 antag | FLuc inh-1 | GPT2 inh | HEK293 tox | FLuc SDR no ATP | FLuc SDR ATP | FLuc inh-2
c1cncc(CN2CCC(Oc3nccnc3N3CCc4ccccc43)C2)c1 (centres undefined) | i | i | i | i | ? | nt | nt | nt
CCS(=O)(=O)N1C[C@@H](COC)[C@H](c2nc(C)no2)C1 | i | i | i | i | i | nt | nt | nt
COc1ccc(C(=O)Nc2cc(C)c(O)c(-c3nc4ccccc4s3)c2)cc1OC | nt | nt | nt | nt | nt | i | i | ?
COC(=O)c1ccccc1NC(=O)CCc1c(C)nc2cc(-c3ccc(Cl)cc3)nn2c1C | nt | nt | nt | nt | nt | i | ? | ?
Cc1cccn2c(=O)c(C(=O)NCCc3ccccc3)cnc12 | nt | nt | nt | nt | nt | ? | ? | 7µM
COc1ccc(CN2CCNc3cc(Nc4ccccc4)ncc3C2)cn1 | 56.2µM | i | 5.01µM | i | 112µM | i | i | ?
CC(C)(CC(=O)O)CC(=O)N1Cc2[nH]cnc2C[C@H]1c1nc(Cc2ccccc2)no1 | i | i | i | i | i | i | i | i
CC(C)c1nnsc1CNCc1ccccc1OCCCCN1CCOCC1 | i | i | i | i | i | nt | nt | nt
Cc1ccc(CNC(=O)[C@@]23CCCC[C@H]2N(C)C(=O)CC3)cc1 | i | i | i | i | i | nt | nt | nt
O=C(Nc1cccc(F)c1)Nc1cccc(-c2ccc(N3CCCCC3)nn2)c1 | 32µM | 7.9µM | 0.4µM | i | ? | 9.9µM | ? | 0.99µM
COCC(=O)N1CCC(Oc2nccnc2N(C)C)C1 (centres undefined) | i | i | i | i | i | nt | nt | nt
CC1=C(C(=O)Nc2ccccc2)C(c2cccc(C)c2)N2C(CC(=O)NC(C)C)=CSC2=N1 (centres undefined) | ? | ? | i | i | ? | nt | nt | nt
CCn1cnnc1CC1CCN(C(=O)c2cc(-c3ccc(C)c(C)c3)nc3ccccc23)CC1 | 39.8µM | i | 7.94µM | i | ? | ? | ? | 2.79µM
Cc1ccccc1-c1ccc(COc2ccc3c(cnn3CCC(=O)O)c2)cc1 | ? | i | ? | i | ? | i | i | 16µM
CN1CCC2(C1)CN(Cc1ccccc1)c1ccc(C(=O)Nc3ccn(C)n3)cc12 (centres undefined) | ? | i | i | i | ? | nt | nt | nt
c1ccc(-c2ccnc(NCCc3c[nH]c4ccccc34)n2)nc1 | ? | i | 8.9µM | i | ? | i | i | ?
CCc1noc(-c2nc(-c3ccc4c(c3)OCO4)no2)n1 | i | i | 10µM | i | ? | i | i | ?
COc1ccc(Nc2ccnc(N3CCCC(C(=O)NCC(F)(F)F)C3)n2)cc1 (centres undefined) | ? | nt | nt | i | ? | nt | nt | nt
O=C(Nc1ccccc1-c1nc2ccccc2s1)c1ccccc1F | nt | nt | nt | nt | nt | i | i | i
CC(=O)Nc1cccc(-c2n[nH]c3c2CC(=O)N(CC2CC2)C3)c1 | ? | i | i | i | ? | nt | nt | nt
C[C@](Cc1ccc(O)c(O)c1)(NN)C(=O)O | nt | nt | nt | i | nt | nt | nt | nt
COc1cccc(C(=O)Nc2cc(-c3ccccn3)nn2-c2ccccc2)c1 | i | nt | nt | i | i | nt | nt | nt
COc1ccc(-c2cccc(C(=O)N3CCC(NC(=O)c4ccncc4)CC3)c2)nn1 | i | nt | nt | nt | i | nt | nt | nt
Cc1cccc(NC(=O)N2CCCC(c3nn(C)c(=O)n3C3CCCC3)C2)c1 (centres undefined) | i | i | i | i | i | nt | nt | nt
COc1ccc(-c2cc3c(=O)n(CCNC(=O)c4c(F)cccc4Cl)ccn3n2)cc1 | i | i | 3.2µM | i | ? | ? | ? | ?
SMILES | NIH3T3 tox | NPR1 antag | FLuc inh-1 | GPT2 inh | HEK293 tox | FLuc SDR no ATP | FLuc SDR ATP | FLuc inh-2
COc1ccc(NC(=O)Nc2cccc(-c3ccc(N4CCOCC4)nn3)c2)cc1 | i | 10µM | 1.12µM | i | ? | ? | ? | 1.76µM
CCOc1cc(C(=O)Nc2ccc(-c3nc4ccccc4s3)cc2Cl)cc(OCC)c1OCC | nt | nt | nt | nt | nt | i | i | ?
Cc1ccc(Nc2ccnc(N3CCCC(C(=O)NCc4cccc(Cl)c4)C3)n2)cc1 (centres undefined) | ? | nt | nt | i | ? | nt | nt | nt
CCc1ccc(C2=CC(c3cccc(C)c3)n3c(nc4ccccc43)N2)cc1 (centres undefined) | nt | nt | nt | nt | nt | 11.1µM | ? | 0.881µM
COc1ccc(C(=O)NCCC2CCN(C(=O)Nc3cc(F)cc(F)c3)CC2)cc1 | i | i | 6.3µM | i | ? | ? | i | ?
COc1cc(OC)cc(C(=O)Nc2ccc(-c3nc4ccccc4s3)cc2C)c1 | nt | nt | nt | nt | nt | i | i | i
COc1ccc(N2Cc3c(ncnc3N3CCC(Cc4ccccc4)CC3)N(C)CC2=O)cc1 | ? | i | i | ? | ? | nt | nt | nt
COc1ccc(-c2cc(N3CCCC(NC(=O)c4cccc(OC)c4)C3)n[nH]2)cc1 (centres undefined) | ? | i | 7.1µM | ? | 25µM | i | i | ?
CCNC(=O)N1CC(Oc2ccc(-c3nc(-c4ccccc4)no3)cc2)C1 | i | 0.25µM | 0.63µM | i | ? | i | i | ?
CCN1CCN(C(=O)c2ccc3oc(-c4ccncc4Cl)nc3c2)CC1 | i | nt | nt | i | i | nt | nt | nt
CC(=O)Nc1ccc(C(=O)N2CCN(c3cccc(C=O)c3)C(=O)C2)cc1 | i | nt | nt | i | i | nt | nt | nt
CCn1ncc(NC(=O)Cn2ncc3cc(-c4ccc(C)cc4F)ccc32)n1 | i | ? | 14.1µM | ? | i | i | i | ?
Cn1cc(CN2CCc3nc(C(=O)Nc4ccccc4)oc3CC2)cn1 | nt | nt | nt | nt | nt | i | i | ?
CCOc1ccc(-c2cn3nc(CC(C)C)sc3n2)cc1 | nt | nt | nt | nt | nt | i | i | 4.95µM
CC(=O)NCc1nnc2n1C(C(=O)Nc1cccc(Cl)c1)CC2 (centres undefined) | i | nt | nt | i | i | nt | nt | nt
CC(C)C[C@@H]1N[C@H](C(=O)O)Cc2cn(Cc3nccn3C)c3cccc1c23 | i | i | i | ? | i | nt | nt | nt
C[C@@H](c1ccccc1)N1C(=O)[C@@H]2CN(C(=O)c3cccnc3)CCN2C1=O | i | i | i | i | i | nt | nt | nt
COc1ccccc1Nc1ccnc(N2CCC(NC(C)=O)CC2)n1 | ? | nt | nt | i | ? | nt | nt | nt
